About 2,000 (0.56%) of roughly 360,000 compounds were called active. This excerpt belongs to a sample that is enriched for actives. Values without a mark were called inactive.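 The calls were made as follows: active = activation above the average of all compounds screened plus 3 SD, cutoff fixed separately per campaign (cut at about 7.5% in these data); inactive = the rest.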

A short description of the test: GAA850 frataxin promoter reporter upregulation – cell-based, luciferase luminescence, HEK293 lucGAA850, primary screen (AID 540364).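 Also: 0% = DMSO wells and 100% = 10 µM SAHA wells.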 To be noted: HEK293 lucGAA850 FXN promoter luciferase reporter, 24 h; at 6 µM; active compounds read high; percent of 10 µM SAHA response. (A reporter such as luciferase makes a cellular process visible.)
For `CC(=O)N1CCN(c2ccc(NCc3ccc(C(C)C)cc3)cc2)CC1`, the activation is -1.92%.
On to `COc1ccc(CN2[C@@H](CC(=O)O)c3cc(F)ccc3S2(=O)=O)cc1`, for which the activation was 1.09%.
The same measure for `CC(=O)Oc1ccc(OC(C)=O)c2c1C1C=CC2CC1`: 0.61%; for `O=C(NCCCn1ccnc1)c1cc(-c2ccccc2)on1`: 20.8% (active).
Take `CN1CCCc2cc(C#N)c(=O)[nH]c21`: the activation was -0.22%.
The same measure for `O=C(Nc1nccs1)C1CCCN1S(=O)(=O)c1cccc2cccnc12` (centres undefined): -0.14%; for `COC(=O)c1ccc(NC(=O)CSc2nc(N)c(NC(=O)c3ccc(Br)o3)c(=O)[nH]2)cc1`: 1.31%.
The same measure for `CCOCCOCCC(C(=O)O)P(=O)(c1ccccc1)c1ccccc1` (centres undefined): -1.43%.
`Cc1ccc(C2CC(c3cccc(C)c3)n3nc(N)nc3N2)cc1` (centres undefined): the activation is -0.54%.
The same measure for `CCN(C[C@H]1N[C@@](CC)(C(=O)OC)[C@H]2C(=O)N(Cc3ccccc3)C(=O)[C@@H]12)S(=O)(=O)c1ccccc1`: 3.23%; for `COc1ccc(/C=C/C(=O)Nc2ccc(C34CC5CC(CC(O)(C5)C3)C4)cc2)cc1OC`: 7.97% (active).
In the case of `COCc1cc(=O)oc2cc(NS(=O)(=O)c3ccc(C)cc3)ccc12`, the activation is 0.66%.
The same measure for `CN(C)[C@@H]1C(=O)C(C(N)=O)=C(O)[C@@]2(O)C(=O)C3=C(O)c4c(O)ccc(Cl)c4[C@@H](O)[C@H]3C[C@@H]12`: 13.6% (active); for `COc1cccc(OC)c1C(=O)Nc1ccc(Cc2ccncc2)cc1`: 3.03%.
The same measure for `Cc1ccsc1C(=O)NCCc1ccco1`: 2.23%; for `CC1(c2ccc(Cl)cc2Cl)NC(=O)N(CC(=O)Nc2cccnc2Cl)C1=O` (centres undefined): 0.61%; for `COC(=O)CNC(=O)c1ccccc1[N+](=O)[O-]`: 1.03%.
The same measure for `CCc1ccc(N(C(=O)c2csnn2)C(C(=O)NC2CCCCC2)c2ccncc2)cc1` (centres undefined): 8.57% (active); for `Cc1ccc(C(NC(=O)C2CCN(CCOc3ccc(Cl)cc3Cl)CC2)c2ccccn2)cc1` (centres undefined): 1.16%.
In the case of `Cc1cccc([C@@H]2[C@@H]3C(=O)N(Cc4ccccc4)C(=O)[C@@H]3[C@]3(Cc4ccc(Cl)cc4)C(=O)N(c4cccc(Cl)c4)C(=O)N23)c1`, the activation is 0.5%.
The same measure for `O=C(/C=C/c1cc2c(cc1Br)OCO2)NCc1ccc(Cl)cc1`: 1.84%.
As for `COc1ccc(N(CC(=O)N2CCCCCC2)S(=O)(=O)c2ccccc2)cc1`, the activation was -0.03%.
The same measure for `Cc1ccc(SC(CC(=O)c2ccc(C(C)(C)C)cc2)C(=O)O)cc1` (centres undefined): 9.01% (active).
In the case of `O=C1CCN(C(=O)Nc2ccccc2)N1`, the activation is -0.46%.
Turning to `Cc1ccccc1N1CC(c2nc3ccccc3[nH]2)CC1=O` (centres undefined), the activation was -3.78%.
As for `CCOC(=O)C1=C(O)/C(=C/c2ccc(OCC(=O)Nc3ccc(C)cc3)cc2)N=C1C`, the activation is -1.6%.
The same measure for `CC1CC2=C(CC1/C=N/NC(N)=S)C(C)(C)CCC2` (centres undefined): -2.98%; for `O=C(Nc1ccccc1N1CCCC1)c1ccc2ccccc2c1`: 1.86%.
The same measure for `Cn1c(CCN2CCCCCC2)nc2cc(NC(=O)Nc3ccccc3)ccc21`: 10.5% (active).
In the case of `CS(=O)(=O)c1ccc2nnn(OCC(=O)Nc3cccc(C#N)c3)c2c1`, the activation was -0.17%.
`Cc1cc(-c2n[nH]c(=S)n2/N=C/C(Br)=C/c2ccccc2)n[nH]1`: the activation was -0.09%.
Consider `Cc1cc(NC(=O)Nc2ccccc2[N+](=O)[O-])no1`, for which the activation is 3.8%.
Regarding `CC(=O)c1ccc(-c2cnc3c(NC=O)cc(-c4cccc(NS(C)(=O)=O)c4)cn23)cc1`, the activation was -2.27%.
For `Cc1nnc(Sc2nc3c(c(=O)[nH]c(=O)n3C)n2Cc2ccccc2)s1`, the activation was 21.3% (active).
With `COC(=O)[C@]1(Cc2ccccc2)N[C@H](CN(C)S(=O)(=O)c2ccc(OC(F)(F)F)cc2)[C@@H]2C(=O)N(Cc3ccccc3)C(=O)[C@@H]21`, the activation was -3.69%.
Take `CC(C)(C)N1C(=O)[C@H]2[C@@H](c3ccc(Br)cc3)N3C(=O)N(c4cccc(Cl)c4)C(=O)[C@@]3(C)[C@H]2C1=O`: the activation was 14.1% (active).
The same measure for `COc1ccc(OC)c(NC(=O)CSc2nc3cccnc3n2C)c1`: 1.38%.
Under `Fc1ccc2nc(Nc3nc4c(s3)CCCC4)sc2c1` stands 5.51%.
`Cc1ccc(Nc2nc(-c3ccc(O)cc3O)cs2)nc1`: the activation is 2.15%.
Take `COc1ccccc1CNC(=O)C1Cc2ccccc2C(=O)O1` (centres undefined): the activation was -0.56%.
The same measure for `COc1ccc(Cl)cc1NC(=O)CN(C)C(=O)c1cc2ccccc2cc1OC`: 0.89%; for `COc1ccc(NS(=O)(=O)c2ccc3oc(SCC(N)=O)nc3c2)cc1`: -1.75%; for `COc1ccc2[nH]c(=O)c(CN(Cc3nnnn3CCc3ccccc3)CC3CCCO3)cc2c1` (centres undefined): 7.67% (active).
Under `COc1ccc(C#Cc2c(-c3ccc(OC)cc3)oc3ccc(-c4ccc5c(c4)OCO5)cc23)cc1` stands 0.99%; under `O=C(NC1CCCC1)c1cc(-c2ccccc2)on1`, 8.61% (active).
The same measure for `COc1ccccc1-c1nnc(SCC(=O)N2CC(C)CC(C)C2)o1` (centres undefined): 3.31%.
Take `CC(C)(C)NC(=O)NCc1ccco1`: the activation is 0.33%.
Consider `Fc1ccccc1/C=N/Nc1cc(N2CCCCC2)ncn1`, for which the activation was 8.75% (active).
As to `Cc1ccc(-c2ccc(CN3C(C(C)C)C(=O)N(Cc4cn(CCC5OCCO5)nn4)CCS3(=O)=O)cc2)cc1` (centres undefined), the activation is -0.96%.
As for `O=C(CNCCC1=CCCCC1)Nc1ccccc1N1CCCCCC1`, the activation is -0.31%.
`CCN(CCN(C)C)C(=O)c1ccc2nc(C)c(N(C)C(=O)CCc3ccccc3)n2c1`: the activation is 0.72%.
The same measure for `CC1(C)CC(=O)CC2(C1)NCC(c1ccccc1Cl)c1c2[nH]c2ccccc12` (centres undefined): -7.14%; for `CC1CN(Cc2ccco2)C(=S)N(c2ccccc2)C1=O` (centres undefined): 2.7%; for `CCCCc1ccc(NC(=S)N2CCCC(CO)C2)cc1` (centres undefined): 9.18% (active).
For the molecule `O=C1N=C(N2CCc3ccccc3C2)S/C1=C\c1ccc(O)cc1`, the activation was -0.01%.
The same measure for `CN(CCc1ccccn1)C(=O)CCC1CCCN(Cc2ccccc2OC(F)F)C1` (centres undefined): 0.65%; for `O=C(O)c1ccc(N/N=C/c2ccc3ncccc3c2)cc1`: -3.19%.
The same measure for `COc1cc(/C=N/Nc2nc3ccccc3s2)ccc1O`: 8.92% (active).
Under `COCCn1c(=NC(=O)c2ccccc2[N+](=O)[O-])sc2cc(S(C)(=O)=O)ccc21` stands 8.06% (active).
On to `COc1ccc2cc(CCl)c(Cl)nc2c1`, for which the activation is 2.75%.
Turning to `C[C@@]12C(=O)N(c3cccc(Br)c3)C(=O)N1[C@H](c1ccc(Cl)cc1)[C@@H]1C(=O)N(C3CCCCC3)C(=O)[C@@H]12`, the activation is 7.88% (active).
With `COc1ccc(-c2cc(C(=O)NCCCN3CCCC3=O)c3ccccc3n2)cc1OC`, the activation was 0.37%.
The same measure for `C#CC(C)(C)NC(=O)CSc1nc2c(c(=O)n(C)c(=O)n2C)n1CCCC`: 0.86%; for `Cc1ccc(-n2nc(N)c3c(=O)oc(N(C)C)nc32)cc1`: -0.82%; for `Cc1cccc(C(=O)NC2CCN(CC(=O)Nc3cccc(Cl)c3)CC2)c1`: -1.24%.
Under `Cc1ccc(-c2c3c(=O)n(C)c(=O)n(C)c3cn2-n2cnnc2)cc1` stands 10.3% (active).
`COc1ccc(Cl)cc1NC(=O)CN(C)C(=O)CNC(=O)C12CC3CC(CC(C3)C1)C2`: the activation is 1.23%.
Under `COc1cccc(CNS(=O)(=O)c2cc3c(cc2C)n(C)c(=O)c(=O)n3C)c1` stands -0.74%.
The same measure for `COc1ccc(C(CNC(=O)c2cc3c(s2)CCCC3)N2CCOCC2)cc1` (centres undefined): 1.32%; for `CCCCCCCCCCCCN1[C@@H](CC(C)=O)c2cc(F)cc(F)c2S1(=O)=O`: 0.59%.
With `Cc1cccc(C(=O)Nc2ccccc2C(=O)NCc2cccnc2)c1`, the activation is 0.13%.
Take `CC(=O)c1cnc(-c2ccccc2)s1`: the activation is -1.26%.
On to `CCCC1NC(=O)NC(C)=C1C(=O)OCC` (centres undefined), for which the activation was 0.3%.
In the case of `CC1(Oc2ccccc2-c2ccno2)CCN(Cc2ccc(-c3ccccc3)o2)C1` (centres undefined), the activation was 1.3%.
The same measure for `CCCCNC(=O)N(O)C1N(/N=C/c2ccccc2O)C(=S)SC1(C)C` (centres undefined): 14.4% (active); for `COC(=O)CCc1sc(Nc2ccc(Br)cc2)nc1-c1ccc(OC)cc1`: 2.66%.
Turning to `O=C(NC1CCCCC1)c1cc(C2CC2)on1`, the activation was 2.15%.
On to `COc1ccc(C(O)c2nc(-c3ccc(OC)nc3)cs2)cc1` (centres undefined), for which the activation is 0.21%.
The same measure for `CCC(C)N1C(=S)SC(C)(C)C1N(O)C(=O)NC1CCCCC1` (centres undefined): 0.24%.
With `COc1ccc(Br)cc1S(=O)(=O)N1CCN=C1C`, the activation was 2.93%.
Take `O=c1c2c(-c3ccccc3)ccnc2[nH]n1-c1ccccc1`: the activation is 2.17%.
The same measure for `CCCn1nnc2sc3c(c2c1=O)CCC(C)C3` (centres undefined): 4.15%; for `CC(C)c1ccc(NC2CCCN(C(=O)c3ccncc3)C2)cc1` (centres undefined): 3.59%; for `COc1cc(C=NC2CCCCC2)ccc1O`: -0.66%.
Under `Cc1ccc(OCC(=O)Nc2ccc(-c3nnc(-c4ccco4)o3)cc2)cc1` stands 9.76% (active); under `CCOC(=O)c1nn(-c2cccc(C)c2)cc1C(=O)c1ccccc1`, 6.71%; under `C[C@H](CO)N1C[C@H](C)[C@@H](CN(C)S(=O)(=O)c2ccc(Oc3ccccc3)cc2)OCc2cn(nn2)CCCC1=O`, -2.73%.
The same measure for `COc1ccc(N2C(=O)CNC2=S)cc1`: -3.02%; for `Cc1ccc(-c2nnc(-n3nnc4ccccc43)c3ccccc23)cc1`: 3.17%.
